Some test systems named below: T-47D breast; BT-549 breast; MDA-MB-435 melanoma; SW-620 colon; MCF7 breast; HCT-116 colon; HCC-2998 colon; KM12 colon.
Common to all, as to assay: NCI-60 one-dose screen, 48 h (100 = growth as untreated, 0 = no growth, -100 = all killed)
Holding throughout (conditions): 10 µM unless noted

Among the data in PubChem BioAssay (NCI) are growth values, retold here.

The panel holds about 83,000 compounds, 20% with a hit somewhere; the sample as a whole holds those more often.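 For each line, cells grew in 96-well plates with the test compound present at a single concentration for 48 hours.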 Unmarked numbers belong to inactive results. Activity calls are given as the source filed them. The calls were made as follows: active = growth percent below 10; inactive = the rest.

As for `COc1cc2c(cc1C)NC(=O)/C2=C\c1c[nH]c2ccccc12`, the growth in the assay with T-47D breast was 65.8%; in the assay on BT-549 breast, 94.6%; with MDA-MB-435 melanoma it was 68.8%; in the assay with SW-620 colon it was 101%; with MCF7 breast, 59.2%; with HCT-116 colon, 78.5%. For the same molecule, the growth with HCC-2998 colon is 109%; in the assay with KM12 colon, 24.3%.
For the molecule `CCOC(=O)C(Nc1ccccc1)C(=O)OCC`, the growth in the assay on T-47D breast was 102%; with BT-549 breast it was 95.1%; with MDA-MB-435 melanoma it was 110%; with SW-620 colon, 111%; in the assay on MCF7 breast it was 95.8%; in the assay with HCT-116 colon, 101%. Further, the growth was 103% with HCC-2998 colon and 115% with KM12 colon.
Regarding `CCCCNCC(O)c1cc(-c2ccc(C(F)(F)F)cc2)nc(-c2ccc(C(F)(F)F)cc2)c1` (configuration not stated), the growth was -80.3% (active) with T-47D breast; -31.2% (active) in the assay on BT-549 breast; -68.6% (active) with MDA-MB-435 melanoma; -82.1% (active) with SW-620 colon; -84.8% (active) with MCF7 breast; -88.5% (active) in the assay with HCT-116 colon. The growth with HCC-2998 colon is -75.8% (active); in the assay on KM12 colon it was -89.2% (active).
In the case of `Oc1[nH]c2ccccc2c1/C=c1/ccc2c(c1)N=C(c1ccc(C(F)(F)F)cc1)N=2`, the growth with T-47D breast was 35.1%; in the assay on BT-549 breast it was 43.3%; with MDA-MB-435 melanoma it was 32.5%; with SW-620 colon, 63.7%; in the assay on MCF7 breast it was 37%; in the assay with HCT-116 colon it was 39.5%. Moreover, the figures for the growth with HCC-2998 colon and with KM12 colon were 61.4% and 31.6%, respectively.
As to `COC(=O)C(C)NC1=C(Cl)C(=O)C(NC(C)C(=O)OC)=C(Cl)C1=O` (configuration not stated), the growth in the assay on T-47D breast was 96.6%; in the assay on BT-549 breast, 99.4%; in the assay with MDA-MB-435 melanoma, 75.7%; with SW-620 colon, 104%; with MCF7 breast, 82.2%; in the assay on HCT-116 colon it was 97.9%. The growth in the assay with HCC-2998 colon was 106%; in the assay on KM12 colon it was 96.8%.
In the case of `CCOc1cccc(/C=N/NC(=O)c2ccc(Nc3ccnc(C(F)(F)F)c3)cc2)c1O`, the growth was 3.07% (active) in the assay on T-47D breast; 14.6% with BT-549 breast; 40.2% with MDA-MB-435 melanoma; 32.1% with SW-620 colon; -1.78% (active) in the assay on MCF7 breast; 7.55% (active) in the assay on HCT-116 colon. Moreover, the growth in the assay on HCC-2998 colon was 35.3%; with KM12 colon, 24.8%.
As to `C=CCn1c(C)nc2cc(Nc3nc(Nc4ccc5nc(C)n(CC=C)c5c4)nc4ccccc34)ccc21`, the growth with T-47D breast is 96%; in the assay with BT-549 breast, 106%; with MDA-MB-435 melanoma, 108%; with SW-620 colon, 106%; in the assay on MCF7 breast it was 92.4%; with HCT-116 colon, 98.9%. Also, the growth in the assay with HCC-2998 colon was 104%; with KM12 colon it was 109%.
As for `COc1ccc(C(=O)C(C#N)c2cc(OC)c(OC)c(OC)c2)cc1` (configuration not stated), the growth in the assay on T-47D breast was 98.3%; with BT-549 breast, 98.3%; in the assay on MDA-MB-435 melanoma, 101%; in the assay with SW-620 colon, 107%; in the assay with MCF7 breast, 99.6%; in the assay with HCT-116 colon it was 97.5%. Also, the growth in the assay with HCC-2998 colon is 100%; with KM12 colon it was 115%.
Take `CN(C)CCOc1nc2c3cccnc3cc(-c3cccc(Cl)c3)c2c2ncccc12`: the growth with T-47D breast was 20.1%; with BT-549 breast it was 57.9%; in the assay with MDA-MB-435 melanoma, -59.6% (active); in the assay on SW-620 colon, -44.3% (active); with MCF7 breast, -50% (active); in the assay on HCT-116 colon, -81.3% (active). The growth with HCC-2998 colon is -79.2% (active); in the assay on KM12 colon it was 14.2%.
Turning to `O=C(CN1CCN(c2ccccc2)CC1)N1CCN(c2nnc(-c3ccc(Cl)cc3)c(-c3ccc(Cl)cc3)n2)CC1`, the growth was 36.1% in the assay on T-47D breast; 46.2% in the assay with BT-549 breast; 48.2% in the assay with MDA-MB-435 melanoma; 68.8% in the assay on SW-620 colon; 33% in the assay on MCF7 breast; 25% in the assay with HCT-116 colon. Moreover, the growth in the assay with HCC-2998 colon is 62.4%; in the assay with KM12 colon, 46.1%.
In the case of `O=Cc1ccc2nc(C(Cl)(Cl)Cl)ccc2c1`, the growth with T-47D breast is 97.6%; in the assay on BT-549 breast it was 95.9%; in the assay with MDA-MB-435 melanoma, 99.6%; in the assay on SW-620 colon it was 98.3%; in the assay on MCF7 breast, 82.5%; with HCT-116 colon, 96.7%. The growth with HCC-2998 colon is 109%; with KM12 colon, 100%.
With `COc1ccc(Nc2ncccc2C(=O)NCc2cn(Cc3cc(OC)cc(OC)c3)nn2)cc1`, the growth was 93.6% with T-47D breast; 98.4% in the assay with BT-549 breast; 106% in the assay on MDA-MB-435 melanoma; 105% in the assay on SW-620 colon; 104% with MCF7 breast; 94.8% in the assay with HCT-116 colon. In addition, the growth was 103% with HCC-2998 colon and 102% in the assay on KM12 colon.
For the molecule `CC(=O)N[C@@H](CCC(N)=O)C(=O)O`, the growth with T-47D breast was 107%; in the assay with BT-549 breast, 118%; with MDA-MB-435 melanoma, 99.6%; in the assay with SW-620 colon, 94.1%; with MCF7 breast, 98.8%; in the assay with HCT-116 colon, 96.3%. Besides, the growth in the assay with HCC-2998 colon is 99.5%; with KM12 colon it was 103%.
`CCCCCCCCCCCC1=NC(C)(C)CN1C(C)(C)CO`: the growth with T-47D breast was 45.3%; in the assay on BT-549 breast it was 76.6%; with MDA-MB-435 melanoma it was -25.2% (active); in the assay with SW-620 colon, 10.8%; in the assay on MCF7 breast, 24.3%; in the assay on HCT-116 colon it was 8.08% (active). Further, the results for the growth with HCC-2998 colon and in the assay with KM12 colon were -75.5% (active) and -10.2% (active), respectively.
